For assay [1], the target named is Nuclear receptor coactivator 3 (Homo sapiens) (UniProt Q9Y6Q9). Put plainly: SRC3 coactivator transcriptional activity inhibitors, confirmation, cell-based, luminescence, quadruplicate (AID 588792;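 active means mean inhibition over 43.08%, the solvent-only control mean plus 3 SD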;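 further: 0% = DMSO treated cells and 100% = gossypol at 36 µM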). Conditions: HEK293 GAL4-SRC3 luciferase reporter, at 3.6 µM, hits give high values.
In assay [2] the test system is transactivating tegument protein VP16 (Human herpesvirus 1), Gal4-VP16 luciferase reporter. The assay can be described thus: VP16 transactivation inhibitors, counter-screen for SRC3 inhibitor project, cell-based, luminescence, high throughput (AID 588794; in the data active means inhibition above about 30%). Conditions: mammalian cells, VP16-driven luciferase reporter luminescence; at 3.6 µM; hits give high values.
The target of assay [3] is Nuclear receptor coactivator 1 (Homo sapiens) (UniProt Q15788). The assay can be described thus: SRC1 coactivator transcriptional activity inhibitors, confirmation, cell-based, luminescence, quadruplicate (AID 588820;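 active means mean inhibition above 46.68%, the untreated control wells mean plus 3 SD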;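 further: 0% = DMSO wells and 100% = gossypol 36 µM treated wells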). The note with it: HEK293 GAL4-SRC1 luciferase reporter, at 3.6 µM, hits give high values.
Assay [4] is described as follows: VP16 transactivation inhibitors, counter-screen for SRC1 inhibitor project, cell-based, luminescence, high throughput (AID 588824; in the data active means inhibition above about 25%). The note with it: cell-based VP16 transactivation luciferase luminescence; at 3.6 µM; hits give high values.
Assay [5] is described as follows: StAR promoter reporter inhibitors, counter-screen for LRH-1 inverse agonist project, cell-based, luminescence, high throughput (AID 651611; in the data active means inhibition above about 28%). Conditions: StAR promoter luciferase reporter counterscreen, at 3.6 µM, hits give high values. (In general: The purpose of a counterscreen is to sort out artefacts and off-target activity.)
In assay [6] the target is Nuclear receptor subfamily 5 group A member 2 (Homo sapiens) (UniProt O00482). The assay can be described thus: LRH-1 (NR5A2) inverse agonists, retest, confirmation, cell-based, luminescence (AID 651613; in the data active means inhibition above about 42%;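 further: HEK293T cells co-transfected with LRH-1 and StAR promoter luciferase reporter; 0% = vehicle wells and 100% = parental cells lacking receptor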). Conditions: cell-based LRH-1 luciferase reporter, inverse agonism; at 3.6 µM; hits give high values. (In general: A reporter such as luciferase makes a cellular process visible.)

Assay [7] concerns the target Steroidogenic factor 1 (Homo sapiens) (UniProt Q13285). The assay can be described thus: SF1 (NR5A1) inverse agonists, counter-screen for LRH-1 inverse agonist project, cell-based, luminescence, high throughput (AID 651614; in the data active means inhibition above about 44%;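 further: cells cotransfected with StAR promoter reporter and SF1 expression vector; 0% = vehicle on cells with receptor and 100% = vehicle on cells lacking receptor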). Conditions: cell-based SF1 luciferase reporter, at 3.6 µM, hits give high values.
Assay [8] is described as follows: VP16 transactivation reporter inhibitors, counter-screen for LRH-1 inverse agonist project, cell-based, luminescence, high throughput (AID 651615; in the data active means inhibition above about 33%). Conditions: Gal4-VP16 luciferase reporter cells, at 3.6 µM, hits give high values.
The subject of assay [9] is transactivating tegument protein VP16 (Human herpesvirus 1). The assay can be described thus: VP16 transactivation reporter inhibitors, counter-screen for SRC2 inhibitor project, cell-based, luminescence, single concentration (AID 652007; in the data active means inhibition above about 36%). Conditions: cell-based VP16 transactivation luciferase reporter, at 8.9 µM, hits give high values.
In assay [10] the target is Nuclear receptor coactivator 2 (Homo sapiens) (UniProt Q15596). The assay can be described thus: SRC2 coactivator transcriptional activity inhibitors, confirmation, cell-based, luminescence, HEK293, triplicate (AID 652008).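 Further: 0% = DMSO-treated cells and 100% = Gossypol at 36 µM.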 Conditions: HEK293 GAL4-SRC2 luciferase reporter, at 8.9 µM, hits give high values.

Unmarked numbers belong to inactive results. Active and inactive are the calls of the source.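 How the source made its calls, unless noted: active means mean inhibition above 46.5%, the solvent-only control mean plus 3 SD; inactive means the rest.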

Nuclear receptor coactivator 2 (Homo sapiens), sequence (Q15596 whole entry, looked up, the tested form may be a part): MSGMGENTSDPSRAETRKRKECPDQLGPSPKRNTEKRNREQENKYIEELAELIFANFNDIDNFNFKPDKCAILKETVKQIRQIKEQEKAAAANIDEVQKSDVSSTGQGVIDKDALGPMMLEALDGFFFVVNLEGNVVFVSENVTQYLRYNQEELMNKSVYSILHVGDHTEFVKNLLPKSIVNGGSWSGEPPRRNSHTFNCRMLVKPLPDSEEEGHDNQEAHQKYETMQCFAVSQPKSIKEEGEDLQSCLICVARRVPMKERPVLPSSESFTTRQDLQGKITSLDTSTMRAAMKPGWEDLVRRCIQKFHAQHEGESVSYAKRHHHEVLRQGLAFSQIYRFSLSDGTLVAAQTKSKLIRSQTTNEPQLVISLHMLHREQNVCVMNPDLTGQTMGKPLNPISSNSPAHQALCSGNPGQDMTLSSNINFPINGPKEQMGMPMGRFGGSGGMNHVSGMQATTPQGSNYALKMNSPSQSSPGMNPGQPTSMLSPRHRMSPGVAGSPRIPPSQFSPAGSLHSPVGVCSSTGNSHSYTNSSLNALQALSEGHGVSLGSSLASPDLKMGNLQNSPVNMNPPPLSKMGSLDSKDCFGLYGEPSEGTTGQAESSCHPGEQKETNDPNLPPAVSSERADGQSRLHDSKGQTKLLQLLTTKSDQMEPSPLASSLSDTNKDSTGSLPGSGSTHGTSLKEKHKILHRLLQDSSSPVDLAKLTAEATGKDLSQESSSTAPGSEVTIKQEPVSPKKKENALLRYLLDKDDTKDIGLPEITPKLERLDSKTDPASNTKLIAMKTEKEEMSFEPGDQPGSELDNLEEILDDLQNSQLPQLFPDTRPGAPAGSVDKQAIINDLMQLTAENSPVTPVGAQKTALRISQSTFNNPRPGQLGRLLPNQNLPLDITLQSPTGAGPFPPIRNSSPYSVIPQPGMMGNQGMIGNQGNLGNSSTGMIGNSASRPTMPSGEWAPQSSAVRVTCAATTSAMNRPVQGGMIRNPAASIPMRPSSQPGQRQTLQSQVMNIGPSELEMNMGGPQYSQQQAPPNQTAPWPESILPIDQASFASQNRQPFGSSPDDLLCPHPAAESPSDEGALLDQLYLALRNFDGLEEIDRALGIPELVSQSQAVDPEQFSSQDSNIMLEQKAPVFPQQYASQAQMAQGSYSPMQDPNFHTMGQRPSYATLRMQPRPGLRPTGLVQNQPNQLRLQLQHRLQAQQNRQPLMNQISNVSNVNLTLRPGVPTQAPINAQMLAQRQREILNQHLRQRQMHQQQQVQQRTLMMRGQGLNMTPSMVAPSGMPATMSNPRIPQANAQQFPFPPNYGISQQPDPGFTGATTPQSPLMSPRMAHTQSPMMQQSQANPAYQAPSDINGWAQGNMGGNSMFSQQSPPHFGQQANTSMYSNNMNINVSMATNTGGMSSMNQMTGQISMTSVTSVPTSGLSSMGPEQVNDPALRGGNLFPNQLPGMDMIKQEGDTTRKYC
Steroidogenic factor 1 (Homo sapiens), sequence (Q13285 whole entry, looked up, the tested form may be a part): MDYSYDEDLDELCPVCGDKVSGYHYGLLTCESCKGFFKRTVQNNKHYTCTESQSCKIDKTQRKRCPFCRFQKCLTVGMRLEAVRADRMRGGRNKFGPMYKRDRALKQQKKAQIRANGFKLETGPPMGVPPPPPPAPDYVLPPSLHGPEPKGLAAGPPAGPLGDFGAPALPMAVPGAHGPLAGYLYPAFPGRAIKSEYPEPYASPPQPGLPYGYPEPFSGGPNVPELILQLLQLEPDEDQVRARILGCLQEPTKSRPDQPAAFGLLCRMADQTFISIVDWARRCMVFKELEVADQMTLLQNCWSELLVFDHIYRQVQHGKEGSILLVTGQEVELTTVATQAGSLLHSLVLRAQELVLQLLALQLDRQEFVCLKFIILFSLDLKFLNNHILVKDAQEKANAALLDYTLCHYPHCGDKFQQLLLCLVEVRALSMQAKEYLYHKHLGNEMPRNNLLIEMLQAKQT
Nuclear receptor coactivator 1 (Homo sapiens), sequence (Q15788 whole entry, looked up, the tested form may be a part): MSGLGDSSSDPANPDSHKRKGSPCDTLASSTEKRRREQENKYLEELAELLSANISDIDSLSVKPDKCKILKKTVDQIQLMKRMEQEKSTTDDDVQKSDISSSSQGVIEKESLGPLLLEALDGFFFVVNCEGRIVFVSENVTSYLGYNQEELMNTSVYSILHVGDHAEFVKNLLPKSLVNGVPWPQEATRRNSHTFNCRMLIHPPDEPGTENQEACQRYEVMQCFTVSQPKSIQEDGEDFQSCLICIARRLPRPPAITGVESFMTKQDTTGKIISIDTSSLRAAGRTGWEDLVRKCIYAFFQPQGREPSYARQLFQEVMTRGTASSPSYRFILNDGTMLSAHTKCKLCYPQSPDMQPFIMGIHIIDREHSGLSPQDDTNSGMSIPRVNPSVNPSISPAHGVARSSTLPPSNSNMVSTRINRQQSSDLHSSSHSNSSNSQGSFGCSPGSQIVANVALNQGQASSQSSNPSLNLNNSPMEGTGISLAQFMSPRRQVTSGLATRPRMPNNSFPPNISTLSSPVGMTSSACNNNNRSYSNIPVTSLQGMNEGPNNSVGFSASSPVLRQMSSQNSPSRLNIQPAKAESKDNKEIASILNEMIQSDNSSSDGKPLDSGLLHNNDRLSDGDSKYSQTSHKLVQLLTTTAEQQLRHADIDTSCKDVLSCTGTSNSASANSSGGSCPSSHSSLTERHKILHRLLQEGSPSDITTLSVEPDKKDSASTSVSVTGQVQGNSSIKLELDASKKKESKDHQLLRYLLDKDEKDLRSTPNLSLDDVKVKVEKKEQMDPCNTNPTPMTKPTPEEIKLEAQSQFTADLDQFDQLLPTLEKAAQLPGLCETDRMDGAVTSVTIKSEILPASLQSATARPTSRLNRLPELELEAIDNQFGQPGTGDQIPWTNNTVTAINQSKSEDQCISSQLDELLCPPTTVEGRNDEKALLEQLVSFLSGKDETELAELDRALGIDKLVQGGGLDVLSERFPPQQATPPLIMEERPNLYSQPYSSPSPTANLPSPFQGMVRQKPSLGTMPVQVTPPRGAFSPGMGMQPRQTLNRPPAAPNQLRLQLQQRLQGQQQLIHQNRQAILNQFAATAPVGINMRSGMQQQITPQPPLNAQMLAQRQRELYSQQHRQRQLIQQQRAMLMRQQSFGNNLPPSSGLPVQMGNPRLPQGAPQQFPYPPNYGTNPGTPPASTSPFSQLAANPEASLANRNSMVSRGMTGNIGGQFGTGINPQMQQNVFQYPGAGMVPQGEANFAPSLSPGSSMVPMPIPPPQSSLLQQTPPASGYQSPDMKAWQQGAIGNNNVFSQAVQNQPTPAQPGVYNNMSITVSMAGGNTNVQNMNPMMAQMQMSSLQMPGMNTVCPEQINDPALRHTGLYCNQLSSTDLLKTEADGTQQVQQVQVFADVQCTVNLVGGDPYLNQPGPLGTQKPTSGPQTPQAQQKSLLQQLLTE
Nuclear receptor subfamily 5 group A member 2 (Homo sapiens), sequence (O00482 whole entry, looked up): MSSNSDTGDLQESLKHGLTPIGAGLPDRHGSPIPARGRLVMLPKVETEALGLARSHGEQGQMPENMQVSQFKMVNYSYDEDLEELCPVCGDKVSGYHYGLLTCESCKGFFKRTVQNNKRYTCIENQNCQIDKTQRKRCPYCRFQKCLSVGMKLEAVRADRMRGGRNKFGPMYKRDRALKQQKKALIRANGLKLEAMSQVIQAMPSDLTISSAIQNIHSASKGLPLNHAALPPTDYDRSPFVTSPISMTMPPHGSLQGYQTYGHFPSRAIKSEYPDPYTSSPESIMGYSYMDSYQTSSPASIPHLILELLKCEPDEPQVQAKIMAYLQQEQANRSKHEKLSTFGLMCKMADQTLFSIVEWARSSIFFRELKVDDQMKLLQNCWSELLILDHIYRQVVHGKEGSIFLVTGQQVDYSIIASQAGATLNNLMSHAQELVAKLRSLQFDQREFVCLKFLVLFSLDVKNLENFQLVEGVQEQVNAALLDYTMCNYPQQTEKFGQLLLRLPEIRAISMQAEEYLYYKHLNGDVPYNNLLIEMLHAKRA

The term inhibition denotes the drop in the measured response relative to a control, in per cent. On to `CC(C)(C)c1ccc(C(=O)N2CCCCCC2=O)cc1`, for which the inhibition was 58% (active) in [1]; 41% (active) in assay [2]; 35.8% in assay [3]; 33.1% (active) in assay [4]; 45.6% (active) in [5]; 62.1% (active) in [6]. The inhibition is 56.1% (active) in assay [7], 56.4% (active) in assay [8], 63.6% (active) in [9] and 89.2% (active) in [10].

`CCCNC1=C(N(C(C)=O)c2cccc(F)c2)C(=O)c2ccccc2C1=O`: the inhibition was 49.9% (active) in assay [1]; 65.3% (active) in [2]; 58.6% (active) in assay [3]; 67.2% (active) in [4]; 68.9% (active) in assay [5]; 68.8% (active) in assay [6]. In addition, the inhibition is 88% (active) in [7], 69.2% (active) in [8], 24.1% in assay [9] and 34.3% in [10].

Consider `CC(=O)NC(c1ccc(C(C)C)cc1)c1ccc2cccnc2c1O` (stereo not given), for which the inhibition in assay [1] is 74.3% (active); in [2], 58.4% (active); in assay [3] it was 65.9% (active); in [4], 60.9% (active); in assay [5], 89.1% (active); in assay [6], 105% (active). In addition, the inhibition is 86.2% (active) in assay [7], 75% (active) in [8], -23.1% in assay [9] and 26.8% in [10].

In the case of `COc1ccc2cc3c(N)nn(C(=O)Cc4c[nH]c5ccccc45)c3nc2c1`, the inhibition was 82.3% (active) in [1]; 66.2% (active) in [2]; 69% (active) in assay [3]; 63.9% (active) in assay [4]; 51.1% (active) in [5]; 64.7% (active) in assay [6]. Also, the inhibition was 55.5% (active) in [7], 83.3% (active) in [8], 31.8% in assay [9] and 73.2% (active) in assay [10].

On to `CC(C)c1ccc(/C=C(\c2nc3ccccc3[nH]2)S(=O)(=O)c2ccccc2)cc1`, for which the inhibition in [1] is 54.2% (active); in [2], 39.6% (active); in [3], -0.35%; in [4] it was 24.9%; in [5], 33.9% (active); in assay [6], 54.6% (active). Also, the inhibition in assay [7] is 54.7% (active); in assay [8], 46.6% (active); in assay [9], 36.6% (active); in [10] it was 49.3% (active).

Consider `CC(C)(C)NCC(=Cc1ccccc1)C(=O)c1ccccc1`, for which the inhibition in assay [1] was 50% (active); in assay [2], 82.9% (active); in assay [3], -38.5%; in assay [4], 87.5% (active); in [5], 44.6% (active); in assay [6], 84.1% (active). For the same molecule, the inhibition in [7] was 84.3% (active); in assay [8], 89.1% (active); in assay [9], 72.5% (active); in assay [10], 71.1% (active).

For `O=C(OC(c1ccccc1)c1nccc2ccccc12)c1ccccc1` (stereo not given), the inhibition was 57.4% (active) in assay [1]; 42.8% (active) in [2]; 26.3% in [3]; 21.7% in assay [4]; 43.4% (active) in assay [5]; -16.8% in assay [6]. The inhibition in assay [7] was 45.4% (active); in [8] it was -4.96%; in assay [9] it was 30.1%; in assay [10] it was 67.6% (active).

`Oc1ccc(CCNc2ncnc3ccc(Cl)cc23)cc1`: the inhibition is 64.9% (active) in [1]; 61.6% (active) in [2]; 60.8% (active) in assay [3]; 62% (active) in assay [4]; 43.6% (active) in [5]; 70.5% (active) in assay [6]. Also, the inhibition in assay [7] was 68.7% (active); in [8] it was 78.6% (active); in assay [9], 26.7%; in assay [10], 65.6% (active).

Take `COc1cc(C(=O)/C=C/c2cccnc2)c([N+](=O)[O-])cc1OC`: the inhibition in [1] is 33.2%; in assay [2], 45.3% (active); in assay [3], 29.4%; in [4] it was 48.8% (active); in assay [5], 59.3% (active); in [6], 59.1% (active). Moreover, the inhibition in [7] was 56.7% (active); in assay [8], 68.5% (active); in [9] it was 18.2%; in assay [10] it was 45.8%.

As to `CCCn1c(C)cc(C(=O)CN2C(=O)c3ccccc3S2(=O)=O)c1C`, the inhibition is 70.8% (active) in [1]; 60.4% (active) in assay [2]; 45.7% in assay [3]; 55% (active) in [4]; 67% (active) in assay [5]; 36% in [6]. For the same molecule, the inhibition in assay [7] was 62.4% (active); in [8] it was 51.2% (active); in assay [9], 62.8% (active); in assay [10] it was 80.5% (active).

Regarding `Cc1ccc(-c2nc(-c3ccccn3)no2)cc1`, the inhibition in [1] was 59.3% (active); in assay [2] it was 48.7% (active); in assay [3], 29%; in [4], 43.9% (active); in [5], 39.1% (active); in assay [6], 11%. For the same molecule, the inhibition in [7] is 52% (active); in assay [8] it was 25%; in [9] it was 66.8% (active); in assay [10], 85.5% (active).

Take `Nc1ccc(Oc2ccccc2-c2ccccc2)cc1`: the inhibition was 42.6% in assay [1]; 17.6% in [2]; 14.7% in [3]; 19% in assay [4]; 30.3% (active) in assay [5]; 53.5% (active) in assay [6]. In addition, the inhibition in assay [7] is 49.6% (active); in assay [8], 39.6% (active); in assay [9], 80.5% (active); in [10], 87.8% (active).

Take `COc1ccc(-c2nsc3c(N4CCCCC4C)ncnc23)cc1` (stereo not given): the inhibition in assay [1] was 84.2% (active); in assay [2] it was 80.4% (active); in assay [3], 70.2% (active); in [4], 68.4% (active); in [5] it was 80.2% (active); in [6], 59.2% (active). Moreover, the inhibition in assay [7] is 80.9% (active); in [8], 67% (active); in assay [9] it was 83.1% (active); in assay [10], 93.3% (active).

As to `CC(C)(C)C(=O)Nc1ccc(NC(=O)c2ccco2)nc1`, the inhibition in assay [1] was 69.9% (active); in [2], 64.1% (active); in assay [3], 39.4%; in assay [4], 39.8% (active); in assay [5], 56.1% (active); in [6], 15.6%. The inhibition in [7] is 59.4% (active); in assay [8], 36.7% (active); in [9], 72.7% (active); in assay [10] it was 92.8% (active).

Values taken from PubChem BioAssay.
